LASV entry inh = qHTS for Inhibitors of binding or entry into cells for Lassa Virus. Lassa virus pseudotype entry inhibition, cell reporter. Potency, µM (titrated, usually from 37.9 µM), hits mostly inhibitors. 300,000 compounds, 1.2% hits; calls by dose curve; tested in HEK293 cells; note: nearly all actives have a fitted effect of over 50% in size
Marburg entry inh = qHTS for inhibitors of binding or entry into cells for Marburg Virus. Marburg virus pseudotyped entry inhibition, cell reporter. Potency, µM (series often up to 37.8 µM), most hits filed as inhibitors. 300,000 compounds, 1.8% hits; calls by dose curve; tested in HEK293 cells
HCMV antiviral = qHTS Assay for inhibitors of the human cytomegalovirus (HCMV) | activity change, negative = inhibition, % at 57.5 µM | 410,000 compounds, 4.5% hits | HFF cells, HCMV-luciferase reporter, 72 h; stronger effect = lower value; in the data active = activity change below about -60%; inconclusive = no clear call, values can overlap the other calls; inactive = above about -39%
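Inhibition of viral replication was scored as loss of reporter luminescence in HFFs infected with HCMV-luciferase (MOI 1 PFU/cell) for 72 h; compounds tested at 2 doses, normalized to buffer and Salinomycin controls.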
VACV mCherry inh = qHTS for Stage-Specific Inhibitors of Vaccinia Orthopoxvirus: mCherry Reporter Primary qHTS | Vaccinia virus mCherry reporter infection, fluorescence | Potency, µM (doses to about 36.5 µM), actives largely listed as inhibitors | 310,000 compounds, 0.63% hits; calls by dose curve; tested in A549 cells; note: nearly all actives have a fitted effect of over 35% in size
VACV Venus inh = qHTS for Stage-Specific Inhibitors of Vaccinia Orthopoxvirus: Venus Reporter Primary qHTS; Vaccinia virus Venus reporter expression, fluorescence; Potency, µM (series often up to 36.5 µM), actives largely listed as inhibitors; 330,000 compounds, 0.46% hits; calls by dose curve; tested in A549 cells; note: nearly all actives have a fitted effect of over 30% in size
FMDV antiviral = High Throughput Screening for Foot and Mouth Disease Virus Antivirals. AID 1159524, 2015. Potency, µM (highest dose often 57.9 µM), most hits filed as inhibitors. 410,000 compounds, 1.2% hits. FMDV antiviral cell-based qHTS; calls by dose curve; tested in HEK293T cells; note: read-out not given here; nearly all actives have a fitted effect of over 45% in size
A number is an active result; . = inactive; ? = inconclusive; / = no result given; ! = not confirmed by another sample. Sampled rows, rich in hits. Any-hit rate of the full collection: about 6.5%.

SMILES	LASV entry inh	Marburg entry inh	HCMV antiviral	VACV mCherry inh	VACV Venus inh	FMDV antiviral
CN(CCOc1ccc(Cl)cc1)C(=O)c1cccc(S(=O)(=O)N2CCN(Cc3ccccc3)CC2)c1	/	/	?	/	/	10µM
Cc1nn(-c2ccc(N3CCCCC3)nn2)c(C)c1CCC(=O)Nc1ccc(F)cc1F	?	/	.	.	.	.
O=C(c1ccco1)N1CCN(c2nc(C(F)(F)F)nc3c2nnn3Cc2ccccc2)CC1	?	?	-76	/	/	14µM
CCN1C(Br)=CCc2ccccc21	/	/	/	.	.	/
CCN(CC)S(=O)(=O)c1ccc(N2CCN(CCOc3ccc(OC)cc3)CC2)nc1	.	11µM	-77	?	.	.
CSc1sc(C(=O)O)c2c1C(=O)CC(C)(C)C2	/	/	.	/	/	.
O=S(=O)(Nc1cccc2cccnc12)c1ccccc1	?	?	-100.9	10µM	12.6µM	?
COc1cc(=O)n2c(c1C(=O)N1CCc3ccccc3C1)CCN(Cc1ccc(CO)o1)CC2	/	/	/	.	.	.
O=C(COc1ccc(Cl)cc1Cl)NN=C1c2ccccc2-c2ccccc21	?	.	-61	.	.	?
Cc1ccnc(N/C=C(\C#N)c2nc(-c3cccc(Br)c3)cs2)c1	?	?	-80	.	.	.
CC1=NN(c2ccc(C)cc2)C(=O)/C1=C\C=C\c1ccccc1	.	.	-81.1	.	.	28.2µM
CCOC(=O)c1cccn1C1C(=O)N(Cc2ccc(Cl)nc2)c2ccccc21 (stereo unspecified)	/	/	.	/	/	/
O=c1c2ccccc2[nH]c(=S)n1-c1cccc(S(=O)(=O)N2CCCC2)c1	.	.	-77	.	.	.
CCOC(=O)N1CCN(C(=O)c2ccccc2NC(C)=O)CC1	.	.	.	.	.	.
COc1cc2sc3ccc(-c4ccc(CN5CCOCC5)cc4)cc3c(=O)c2cc1OC	/	/	?	.	?	32µM
O=C(c1ccc(COc2ccccc2Br)o1)N1N=C(C(F)F)CC1(O)C(F)F (stereo unspecified)	.	7.08µM	.	.	?	.
COc1cc(NC(=O)c2noc3c2CC(C(C)(C)C)CC3)cc(OC)c1OC (stereo unspecified)	.	.	.	.	.	.
Cc1nnc(NC(=O)c2nc(S(=O)(=O)Cc3ccccc3)ncc2Cl)s1	?	?	-110	.	.	5.6µM
Cc1cc(C)n(-c2ccc(C(=O)Nc3ccc(C)c(S(=O)(=O)N(C)C)c3)cc2)n1	?	?	-81	?	?	16µM
CN=c1sc(C(=O)Nc2cccc(Cl)c2)cc(=O)n1C	?	?	-66	/	/	.
Cc1ccc(N2C(=O)c3ccccc3C2O)nc1 (stereo unspecified)	3.66µM	2.06µM	/	/	/	/
Cc1cc(C)cc(NC(=O)c2cccc(N3C(=O)C4C5C=CC(C5)C4C3=O)c2)c1 (stereo unspecified)	.	?	.	.	.	.
CC(=O)N1CCSc2ccc(S(=O)(=O)NCCc3ccc(C)cc3)cc21	7.9µM	?	.	.	.	.
CCN(CC)S(=O)(=O)c1cccc(NC(=O)CCSc2ccc(Cl)cc2)c1	13µM	?	?	?	?	.
COc1ccc(NC(=O)CN(c2ccc(C)cc2)S(=O)(=O)c2cccs2)cc1	.	.	.	.	.	.
SMILES	LASV entry inh	Marburg entry inh	HCMV antiviral	VACV mCherry inh	VACV Venus inh	FMDV antiviral
Cc1cc(C)cc(N(C(=O)c2nsc(Cl)c2Cl)C(C(=O)NC2CCCC2)c2ccc(O)cc2)c1 (stereo unspecified)	?	?	-71	?	?	.
COc1ccc(Br)cc1C1NC(c2ccc3c(c2)OCO3)=CC(c2ccccc2O)N1 (stereo unspecified)	/	/	/	.	.	/
Ic1ccc(N2CCN(Cc3c[nH]c4ncccc34)CC2)cc1	?	11.2µM	?	.	?	.
Cc1ccc(CNC(=O)c2c(Nc3ccccc3C)sc(C(=O)c3ccc(F)cc3)c2N)cc1	?	/	-75	11µM	?	.
CCCCCCCC(=O)Nc1ccc(C(=O)N/N=C/c2cccc([N+](=O)[O-])c2)cc1	?	?	-69.4	.	.	.
COc1ccc(OC)c(NC(=O)CC(=O)Nc2ccc3nc4n(c(=O)c3c2)CCCCC4)c1	.	.	.	.	.	.
CCC1NC(=O)c2cc3ccccc3cc2-n2c1nc1cc(C)cc(C)c1c2=O (stereo unspecified)	/	/	.	.	.	.
CC1CCN(C(=O)c2[nH]cnc2C(=O)N(C)CCO)CC1	/	/	.	/	/	/
COc1ccc(N(C)S(=O)(=O)c2cccc(C(=O)NC3CCCCCC3)c2)cc1	?	?	.	.	.	?
COc1ccc(S(=O)(=O)N2CCC(C(=O)NCCc3ccc(OC)c(OC)c3)CC2)cc1	/	/	.	.	.	.
C=CCN1C(=O)c2ccc(C(=O)N3CCC(C(N)=O)CC3)cc2C1=O	/	/	-86	/	/	.
CCCCn1c(SCC(=O)Nc2nnc(C(C)C)s2)nc2c1c(=O)n(C)c(=O)n2C	?	.	-75	/	/	.
Cc1c(C#N)c(N)nc(Cl)c1C#N	?	?	.	.	.	?
Cc1ccc(N(C(=O)Nc2ccccc2)C2=NCCC2)cc1	.	.	.	.	.	.
O=C(CSc1ccnc(=O)[nH]1)NCc1ccc(F)cc1	.	/	.	.	.	.
Cc1cc(N2CCN(C)CC2)n2nc(-c3ccc(Cl)cc3)nc2n1	/	/	.	7.9µM	?	.
CCCCc1ccc(CC(=O)NO)cc1	/	/	/	.	.	/

High-throughput results as filed in PubChem BioAssay.
